Test results published in PubChem BioAssay (NCI).
“And” between values parts separate entries of the source, which are not always exact repeats. Identical values can stand only once. Compounds without any hit were thinned out: in the full panel of roughly 79,000, 15% have a hit. The source made the active and inactive calls. No stated cut-off is given here; in the data, active means growth inhibition above about 70%; inactive means the rest.

Legend:
[1] = NCI Yeast Anticancer Drug Screen. Data for the rad50 strain (AID 155);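 further: 0% = growth of vehicle-only cultures of the same strain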; details: S. cerevisiae rad50 strain growth inhibition, stronger effect = higher value; at 50.0 µM unless noted
In short: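 Genetically altered yeast (DNA repair pathway); compound treatment; growth inhibition vs vehicle ctrl.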

[2] = NCI Yeast Anticancer Drug Screen. Data for the mec2-1 strain (AID 157); details: S. cerevisiae mec2-1 strain, stronger effect = higher value; at 50.0 µM unless noted
In short: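 Readout is yeast growth inhibition, normalised to vehicle-treated controls, in the mec2-1 strain exposed to compound.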

[3] = NCI Yeast Anticancer Drug Screen. Data for the sgs1 mgt1 strain (AID 161);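 further: 0% = growth of cultures given vehicle only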; details: S. cerevisiae sgs1 mgt1 strain, stronger effect = higher value; at 50.0 µM unless noted
In short: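 Growth of a repair-deficient yeast mutant was monitored after compound treatment and expressed as inhibition relative to vehicle-treated cultures.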

[4] = NCI Yeast Anticancer Drug Screen. Data for the cln2 rad14 strain (AID 165);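 further: 0% = growth equal to vehicle treated cultures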; details: S. cerevisiae cln2 rad14 strain, stronger effect = higher value; at 50.0 µM unless noted
In short: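 Relative to vehicle controls, growth inhibition of compound-treated cln2 rad14 yeast was recorded.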

[5] = NCI Yeast Anticancer Drug Screen. Data for the bub3 strain (AID 167); details: S. cerevisiae bub3 mutant strain, stronger effect = higher value; at 50.0 µM unless noted
In short: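 Yeast carrying a defined mutation is treated with each compound, and growth is compared with that of vehicle-exposed cells to give inhibition.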

[6] = NCI Yeast Anticancer Drug Screen. Data for the mlh1 rad18 strain (AID 175); details: S. cerevisiae mlh1 rad18 strain growth inhibition, stronger effect = higher value; at 50.0 µM unless noted
In short: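 Test agents were incubated with a yeast strain of defined genotype (DNA damage repair defect). Inhibition of growth was derived by comparison with vehicle-exposed cultures.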

Measured: growth inhibition

COc1ccccc1N=Nc1c(O)n(-c2ccccc2OC)c(=S)n(-c2ccccc2)c1=O
inactive: [1] 40.8% | [2] -3.45% | [3] 31.9% | [4] -13.4% | [5] -2.5% | [6] 16.9%

Cc1nn2c(nnn2CCO)c1-c1ccccc1
inactive: [1] 10.7% | [2] -5.65% | [3] -15% | [4] -10.6% | [5] -25.4% | [6] 15.8%

N#Cc1[nH]c(=O)n(-c2ccc([N+](=O)[O-])cc2)c1N
inactive: [1] -29.4% | [2] -59.8% | [3] -25.1% | [4] -1.7% | [5] -12.1% | [6] -39.9%

CNC(=O)N(CCCC(NC(C)=O)C(=O)NCc1ccccc1)Cc1ccccc1 (stereo not given)
inactive: [1] 16.1% | [2] 3.4% | [3] -7.95% | [4] 17.6% | [5] 8.5% | [6] 18.9%

COc1ccc2occ(CCC(=O)O)c2c1
inactive: [1] 6.4% | [2] -0.75% | [3] -2.25% | [4] -25.9% | [5] -1.1% | [6] 6.9%

Cc1nc2c(N)n[nH]c(=O)n2n1
inactive: [1] -20.9% | [2] -14.4% | [3] -19.2% | [4] -54% | [5] 7.15% | [6] -4.7%

CCCCCC1CC(=O)NC1C(=O)O (stereo not given)
inactive: [1] -2.75% | [2] 1.25% | [3] -10.8% | [4] -8.8% | [5] -1.15% | [6] -8.95%

CCCc1onc(-c2noc(CCC)c2CC)c1CC
inactive: [1] 15.8% | [2] -6.65% | [3] -1.9% | [4] 9.85% | [5] -19.4% | [6] 15.7%

CCC[N+](C)(C)CCC#N
inactive: [1] -4.55% | [2] 10.9% | [3] 4.2% | [4] -14% | [5] 17.1% | [6] 5.25%

CC(=O)Nc1nc(SCc2ccccc2)c2[nH]cnc2n1
inactive: [1] -25.2% | [2] 1.75% | [3] 0.6% | [4] -43.5% | [5] 31.2% | [6] 7.3%

CCOC(=O)/C=C/CCC(C)(C)COC(C)=O
inactive: [1] -10.1% | [2] -1.4% | [3] -36.9% | [4] -49.8% | [5] 0.05% | [6] -31.9%

O/N=C/c1ccco1
inactive: [1] 1.2% | [2] -9.85% | [3] 7.75% | [4] -1.15% | [5] -6.55% | [6] 16.1%

CC1=NN(c2ccccc2)C(=O)C1O (stereo not given)
inactive: [1] 12.1% | [2] 16.2% | [3] -6.05% | [4] -25.4% | [5] -10.6% | [6] 2.5%

CNC(CCCCC1CCCCC1)C(=O)O (stereo not given)
inactive: [1] 8.2% | [2] 3.4% | [3] 12.1% | [4] -10.8% | [5] -8.2% | [6] -0.2%

ClCc1ccccc1C(c1ccccc1)c1ccccc1
inactive: [1] -0.8% | [2] 20.4% | [3] 7.1% | [4] -32.1% | [5] 24.9% | [6] 21.9%

COC1CCC2(C)C(CCC3C4CCC(OC(C)=O)C4(C)CCC32)O1 (stereo not given)
inactive: [1] 1.65% | [2] -9.55% | [3] -9.45% | [4] -6.7% | [5] -1.95% | [6] -14.8%

O=C(/C=C/c1ccccc1)CSc1ncn[nH]1
inactive: [1] 10.1% | [2] 5.4% | [3] 8.7% | [4] 4.75% | [5] 19.4% | [6] -7.4%

COc1ccc2cc1Oc1ccc(cc1)C[C@H]1c3cc(c(OC)cc3CCN1C)Oc1c(OC)c(OC)cc3c1[C@H](C2)N(C)CC3
inactive: [1] 27.1% and 23.9% | [2] 12.3% and -23.1% | [3] -15.9% and 5.7% | [4] -26.3% and 4.5% | [5] -6.4% and 19.7% | [6] -31.4% and -38.9%

Cc1cc(C)[nH]c(=O)c1
inactive: [1] 9.2% | [2] 0.75% | [3] -2.75% | [4] 3.8% | [5] 20.1% | [6] 4.4%

CC1=Cc2cccc(C)c2C(=O)C1=O
active: [1] 93.6% | [2] 95.2% | [3] 94.5% | [4] 92.8% | [5] 93.8% | [6] 93.2%

O=C1NC(N2CCOCC2)=N/C1=C\c1ccc(Cl)cc1
inactive: [1] 1.75% | [2] 3.6% | [3] 4.9% | [4] -6.25% | [5] -11.1% | [6] -29.9%

CC(=O)[CH-]C(=O)c1ccccc1.CC(=O)[CH-]C(=O)c1ccccc1.CC1(C)OCC(C2OC3OC(C)(C)OC3C2[O-])O1.CC1(C)OCC(C2OC3OC(C)(C)OC3C2[O-])O1.[Ti+4] (stereo not given)
inactive: [1] 29.9% | [2] 5.65% | [3] 14.8% | [4] 14.9% | [5] 27.9% | [6] 20.2%

Cc1[nH]c2ccccc2c1/C=C/c1c[nH]c2ccccc12
inactive: [1] 22% | [2] 29.9% | [3] 27.1% | [4] 15.8% | [5] 55.5% | [6] 40.4%

C=CCNC1=C(NC(C)=O)C(=O)c2ccccc2C1=O
inactive: [1] 16.1% | [2] 0.95% | [3] 4.8% | [4] -31.2% | [5] 28.6% | [6] 12.4%

O=C1OC(c2ccccc2)=N/C1=C/C=C/c1ccco1
inactive: [1] -10.9% | [2] -5.45% | [3] -6% | [4] -9.75% | [5] -1.6% | [6] -40.3%

CCCCC1(CC)COC(C)(CC)OC1 (stereo not given)
inactive: [1] 29.4% | [2] 15.7% | [3] 5.3% | [4] -26.6% | [5] -19.4% | [6] 17.5%

CCCCCCCCCCCC(=O)NCc1ccc(OC(=O)CCCCCCCCCCC)c(OC)c1
inactive: [1] -7.55% | [2] -9.8% | [3] -6.3% | [4] -34.1% | [5] 4.1% | [6] -8.85%

C(=N\N(c1ccccc1)c1ccccc1)/C(c1ccccc1)c1ccccc1
inactive: [1] 2.55% | [2] -3.2% | [3] 1.9% | [4] -3.95% | [5] 2.2% | [6] -4.35%

O=S(=O)(NCCSSCCNS(=O)(=O)c1ccccc1)c1ccccc1
inactive: [1] 45% | [2] 17.5% | [3] 51.6% | [4] 16.6% | [5] 23.6% | [6] 34.7%

CC1(C)CC(=O)C=C(n2ccccc2=O)C1
inactive: [1] 2.7% | [2] -5.3% | [3] 0.15% | [4] 7.5% | [5] -19.8% | [6] -1.8%

CCOc1ccc(C(=O)C[N+]2(CCc3ccccc3)CCOCC2)cc1
inactive: [1] -12.9% | [2] 6.3% | [3] 11.6% | [4] 6.2% | [5] -0.7% | [6] 41%

CN(C)Cc1cc(C(=O)/C=C/c2ccc(Cl)c(Cl)c2)cc(CN(C)C)c1O
inactive: [1] -1.95% | [2] -14.4% | [3] 6.3% | [4] 31.9% | [5] 2.15% | [6] -3.3%

O=C1c2scc(-c3ccc(F)cc3)c2-n2cccc21
inactive: [1] 7.8% | [2] 12.5% | [3] 7.6% | [4] 3.7% | [5] 8.65% | [6] 24.1%

C[N+](C)=c1nc(N2CCOCC2)ss1
inactive: [1] 1.95% | [2] 0.65% | [3] 6.8% | [4] 8.95% | [5] -63.4% | [6] -16.9%

CCOC(=O)C/C(O)=C(/C=N/C(=S)NNC(C)=O)C(=O)OCC
inactive: [1] -27.1% | [2] -28.9% | [3] -32.2% | [4] 2.65% | [5] -19.6% | [6] -8.65%

CC(=O)Nc1ccc(N(C)C)cc1
inactive: [1] 0.15% | [2] -3.4% | [3] 0.55% | [4] 10.2% | [5] 14.7% | [6] -7.85%

COc1ccc(NC(=O)/C(=N\NC(=O)C[n+]2ccccc2)c2c(O)c3ccc(O)cc3oc2=O)c([N+](=O)[O-])c1
inactive: [1] 26.6% | [2] 47.2% | [3] 29.4% | [4] 7.55% | [5] 39.5% | [6] 39.1%

COc1ccccc1OC(=O)c1ccc(Cl)cc1
inactive: [1] 2.2% | [2] -17.6% | [3] 18.7% | [4] -63.9% | [5] 1.35% | [6] 0.75%

O=C(O)c1cc(C(=O)O)cc(C(=O)O)c1
inactive: [1] -1.55% | [2] -16.2% | [3] -8.1% | [4] -56.9% | [5] -3.05% | [6] -30.1%

S=c1nc[nH]c2[nH]cc(Br)c12
inactive: [1] 11.6% | [2] -6.55% | [3] 2.5% | [4] -4.7% | [5] 3.75% | [6] 11.8%
